# Laboratory results reported in the supplement of paper PMC6555819.
# Legend:
# Test in all cases: PBM binding z-score (relative to random genomic background probes); higher = stronger binding; sequences stand for … in GC…GCGATTGACAGCGTAGAATGAAGG
# [1] = tested on: FXR:RXRa (NR concentration 270 nM, RXRa partner concentration 90 nM)
# How it was run: (§1)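 For binding z-scores, the reference was random background probes on custom Agilent 4×180K protein-binding microarrays. These arrays were incubated 1 h with ligand-free nuclear receptor dimers in PBS pH 7.4, 2% milk, 0.02% Triton X-100, 1 mM DTT, 0.2 mg/mL BSA and 0.4 mg/ml salmon testes DNA. Fluorescence was scanned after antibody detection of each partner (one per run) and regression-normalized.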
# [2] = tested on: LXRa:RXRa (NR concentration 270 nM, RXRa partner concentration 90 nM)
# How it was run: as §1
# [3] = tested on: LXRa homodimer (NR concentration 270 nM)
# How it was run: as §1
# [4] = tested on: LXRb:RXRa (NR concentration 270 nM, RXRa partner concentration 90 nM)
# How it was run: as §1
# [5] = tested on: LXRb homodimer (NR concentration 270 nM)
# How it was run: as §1
# [6] = tested on: PPARa:RXRa (NR concentration 270 nM, RXRa partner concentration 90 nM)
# How it was run: as §1
# [7] = tested on: PPARg:RXRa (NR concentration 180 nM, RXRa partner concentration 90 nM)
# How it was run: as §1
# [8] = tested on: PPARg:RXRa 270nM:90nM, anti-RXR (NR concentration 270 nM, RXRa partner concentration 90 nM)
# How it was run: as §1
# [9] = tested on: PPARg:RXRa 30nM:10nM, anti-RXR (NR concentration 30 nM, RXRa partner concentration 10 nM)
# How it was run: as §1
# [10] = tested on: PPARg:RXRa 90nM:30nM, anti-RXR (NR concentration 90 nM, RXRa partner concentration 30 nM)
# How it was run: as §1
Sequence,PBM binding z-score [1],PBM binding z-score [2],PBM binding z-score [3],PBM binding z-score [4],PBM binding z-score [5],PBM binding z-score [6],PBM binding z-score [7],PBM binding z-score [8],PBM binding z-score [9],PBM binding z-score [10]
CCTTACGGGTCACTGACATGTTATAGCATTTGGA,5.55,3.84,0.306,3.54,0.233,5.2,4.42,4.66,2.21,3.45
TCTATTAGTGGATTAGGGCAACCGAAACAGCGGA,0.803,0.521,0.262,0.532,0.78,0.571,0.412,1.68,3.07,2.64
TCTAGTTGGTCACGGAGTTCACACACGACGGGTA,1.65,2.17,2.34,1.88,0.263,2.63,1.88,2.66,3.07,2.99
ATCTCTAGATAAAAGTTCAGTGAATCCCGAGGAT,0.0145,0.704,1.41,0.746,0.367,1.59,1.74,3.39,1.72,3.2
ATATGTAGGTTAGCTGGGGTCATTCATACTAGGC,4.61,5.73,3.67,5.14,1.97,5.1,5.98,5.23,3.12,4.83
TGAATGAGGCTATAAGATCAGGGAACGTTGCAAA,-0.518,-0.611,-0.669,-0.726,-0.998,-0.176,0.387,0.203,0.0907,-0.0194
CCTACTGGGCCAAATGTCATTGATTCCAATGCTC,0.068,-0.00295,-0.00298,0.307,-0.155,3.42,7,7.26,6.52,7.54
AGAATGAGGTTACCAAAGAACAGGGAAACGCTTG,1.88,5.18,-0.214,2.35,-0.334,3.32,2.51,2.41,1.03,1.71
CCGAGTAGGTTATGGGGGATTCAGGCAACGGTGA,1.01,1.49,0.84,3.36,6.87,2.55,2.34,4.36,1.98,3.77
TCATATAGGTAATACAGGTGAAACTCGGCATCTA,1.07,1.41,0.63,1.14,0.362,2.28,1.85,2.56,3.88,3.33
CAAACTCGGTCAAAGGTCAAAGTCGAGCCAACCA,7.73,6.98,6.36,6.72,3.13,7.67,12.9,10.9,11.8,12.5
CCGACTGGCGCAAGGTTACCATAACGCACAGCCA,0.175,0.561,-0.255,0.645,-0.776,0.766,0.701,-0.0732,-0.409,-0.61
TCTGCTAGGTCAACGATAGTCAGCTAATCTGCTA,3.23,2.35,-0.23,1.4,-0.0504,3.14,2.53,3.15,1.95,2.82
CCTTACGGGTCACTCCAGGTTATAACATCGGAGT,4.88,7.46,2.11,5.8,0.0817,4.74,3.9,3.91,1.29,2.8
ACAATGAGGTTACCAAAGATCAGGGAAACGCTTG,1.97,6.4,0.286,3.25,0.572,3.26,2.36,2.11,0.698,1.61
ATCTGTAGGTAAAAGTTCAGTGAATCCCGAGGAT,0.442,1.21,0.955,0.989,0.43,4,8.09,7.62,7.35,8.71
TCTAGCAGGCCAGAGGGTCACTCTAGAGGTACGG,0.795,0.863,-0.632,1.02,-1.09,2.13,1.45,2.77,2.29,2.45
GCTGCTAGGTCAGCTGATGGTCAGCTAAAGCTCG,1.21,0.513,-0.477,0.0658,-1.13,1.58,0.146,1.01,-0.292,0.544
ATCTCCAGGTAACCAAGTTCAGTGAATGCCGAAC,0.454,0.776,1.02,0.753,0.946,0.696,0.227,0.427,0.0617,0.231
CAAACTAGGTCACGCAAGGTCAAAGTCGAATGAC,7.41,7.71,7.2,7.01,1.72,6.75,10.2,7.79,6.97,8.64
ATCTCTAGGTAGAGATAGTTCAGTGAATGCAAAT,-0.234,-0.0128,0.0165,-0.111,0.0975,0.178,0.258,0.0156,0.0243,0.104
ATCTCTAGGTAACAAGTTCAGAGAAAGAGAGGAC,0.853,0.957,0.71,0.814,0.838,1.67,1.71,2.04,0.949,1.76
ACTAGTTGGTCAGCTGAGGACACACACAATTCGG,1.67,-0.161,-0.165,0.0976,0.0569,0.0805,0.997,-0.202,-0.228,-0.243
